NadD inh: NadD (S. aureus) enzyme inhibition. inhibition, % at 20 µM. 360,000 tested, 0.78% active. purified NadD enzyme, colorimetric absorbance read-out; in the data active means inhibition above about 26%
MPTP inh: blocks calcium-induced mitochondrial swelling; AID 602449; 360,000 tested, 1.4% active; inhibition, % at 10 µM; isolated mouse mitochondria, Ca2+ swelling absorbance, 30 min;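 active means inhibition of 50% or more, scaled per plate between neutral and stimulator controls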
TAG inh: reduces triacylglycerol accumulation in H9c2 cells | 230,000 tested, 0.66% active | inhibition, % at 12.5 µM | AID 651582 | Nile Red lipid (TAG) fluorescence; cells loaded with 200 µM oleic acid;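 active means pattern-corrected inhibition of lipid staining of at least 50% with the nuclear-stain viability signal not falling by more than 50%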
aDG glyco act: alpha-DG glycosylation activation; Pro5-aDG cells, alpha-DG glycosylation AlphaScreen (IIH6); 0% Pro5, 100% B10-LARGE cell signal; activation, % at 10 µM; 360,000 tested, 0.22% active; AID 624168;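 active means activation of at least 8% versus controls, or a plate z-score of at least 8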;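 further: Pro5 are CHO cells carrying HIG-tagged alpha-DG that lacks glycosylation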
Rh123 counter: membrane potential counter-screen of mitochondrial pore inhibitors; shares compounds with MPTP inh; isolated mitochondria, Rhodamine 123 fluorescence; inhibition, % at 10 µM; 5,000 tested, 78% active; in the data active means inhibition above about 22%
MPTP abs DR: MPTP inhibition, dose response swelling confirmation. shares compounds with MPTP inh. isolated mitochondria swelling, absorbance. IC50, µM. 780 tested, 58% active. AID 651561; in the data active means IC50 below about 20 µM
MPTP counter DR: MPTP inhibitor counter-screen activity, dose response; shares compounds with MPTP inh; isolated mitochondria counterscreen, fluorescence read-out; IC50, µM; 780 tested, 49% active; AID 651564; in the data active means IC50 below about 80 µM
Numbers stand for hits; n = inactive; x = no result shown. Shown are actives, neighbours in structure and some others; about 2.7% of the full set was active somewhere.

SMILES	NadD inh	MPTP inh	TAG inh	aDG glyco act	Rh123 counter	others
Cc1cc(C)c(S(C)(=O)=O)c(S(=O)(=O)c2ccc(Cl)cc2)n1	n	n	x	n	x
C#CCOCCOCCOCCNc1nc(N2CCN(C(=O)CCCCCCCCCCNC(=O)Cn3cc(C[C@@H](C)O)nn3)CC2)nc(N2CCN(C(=O)CCCCCCCCCCNC(=O)[C@H](CCCCN)n3cc(CCCC(=O)O)nn3)CC2)n1	n	n	n	n	x
Cc1c(C(=O)Nc2ccccc2N2CCN(C)CC2)oc2ccc(F)cc12	n	n	n	n	x
O=S1(=O)C=C[C@H](COCc2ccccc2)N1	n	n	x	n	x
Oc1ccccc1C=Nc1cccc2ccccc12	n	n	x	n	x
Cn1nc(C(F)(F)F)c2cc(C(=O)Nc3ccc(F)c(Cl)c3)sc21	n	88.7	n	n	76.2
CC(=O)N(C)c1ccc(NC(=O)c2cnn(C)c2)cc1	n	70.2	x	n	n
Cc1nn(C)c(Nc2ccc(Br)cc2)c1Br	n	88.6	n	n	75.8
CCNc1nc(-c2cc(C)n(Cc3ccco3)c2C)cs1	n	n	n	n	x
COc1ccc(C2C(C#N)=C(N)N(c3sc4c(c3C#N)CCCC4)C3=C2C(=O)CC(C)(C)C3)cc1 (configuration not stated)	n	n	n	n	x
Cc1ccc(S(=O)(=O)N2CCCCC2)cc1C(=O)N1CCCCCC1	n	n	n	n	x
COc1ccc(NS(=O)(=O)c2ccc(-c3cnc(C4CC4)o3)cc2)cc1OC	n	92	x	n	93
CC(O)(c1ccncc1)c1nc(-c2cccc(C(F)(F)F)c2)cs1 (configuration not stated)	n	90	n	n	96
S=C(Nc1ccc(Br)cc1)NC1CCCCC1	n	97.2	x	n	99.1
O=C(Oc1ccccc1Cl)C1CCN(C(=O)c2ccc(F)cc2)CC1	n	n	n	n	x
CN(C)CCCNc1ncnc2c1c(-c1ccccc1)cn2-c1ccccc1	n	59.4	n	n	n	MPTP abs DR=n;MPTP counter DR=n
CC(O)CC(C)O (configuration not stated)	n	n	x	n	x
Cc1cc(C)n2nc(SCC(=O)c3cc(C)n(-c4cc(C)on4)c3C)nc2n1	n	80.6	x	n	61.8
CCC1SC2=NC(C)=C(C(=O)OCCOC)C(/C=C/c3ccccc3OC)N2C1=O (configuration not stated)	n	n	n	n	x
Cc1[nH]c2ccccc2c1/C=N/NC(=O)c1cccc(S(=O)(=O)Nc2ccccc2Cl)c1	n	n	x	n	x
N#C/C(=C/c1ccc(Sc2nc3ccccc3[nH]2)o1)c1cccc(Br)c1	n	84	n	n	98
CC(C)(C)c1cc(C(=O)Nc2ccc(F)cc2)n(Cc2ccc(F)cc2)n1	n	80	n	n	87
CCN(Cc1ccccc1)S(=O)(=O)c1ccc(C(=O)N(CCCN(C)C)c2nc3cc(OC)ccc3s2)cc1	n	65.2	n	n	n	MPTP abs DR=n;MPTP counter DR=30.5
CCc1ccc(CN(C)C(=O)c2cc(COc3ccc(-n4cncn4)cc3)on2)cc1	n	59	x	n	78
Cc1c(N=Nc2c(-c3ccc([N+](=O)[O-])cc3)[nH]n(C(N)=S)c2=O)cccc1[N+](=O)[O-]	81	96	n	n	67
SMILES	NadD inh	MPTP inh	TAG inh	aDG glyco act	Rh123 counter	others
CC(Oc1ccc(Cl)cc1)C(=O)N1CCN(C(=O)c2ccco2)CC1 (configuration not stated)	n	n	n	n	x
COc1cc(/C=N/NC(=O)c2cc3ccccc3cc2O)ccc1OCCN1CCCCC1	n	n	x	n	x
Cn1cc(C(CO)Cc2ccccc2)c2ccccc21 (configuration not stated)	n	n	n	n	x
CC1CC(C)CN(C(=O)COC(=O)CN2C(=O)c3ccccc3C2=O)C1 (configuration not stated)	n	n	n	n	x
Cn1nc(C(F)(F)F)c2cc(C(=O)Nc3ccc(C(F)(F)F)cc3)sc21	n	91.2	n	n	75.4
COC(=O)CSc1nc(N)c2c3c(sc2n1)CCCC3	n	n	x	n	x
COC(=O)[C@]12CCCCC=C1N(Cc1ccccc1)C(=O)[C@H](CC(=O)NCCCN1CCCC1=O)C2	n	n	x	n	x
CCN1CCN(c2cc(C)c3cc(NC(=O)c4ccncc4)ccc3n2)CC1	n	n	n	n	x
Cc1ccc(C(=O)NCCN2C3=NC[C@H](C)N3C[C@H]2Cc2ccc(O)cc2)cc1Br	n	n	n	n	x
Cc1ccc(NNC(=O)C(O)(c2cccc(C(F)(F)F)c2)c2cccc(C(F)(F)F)c2)cc1	n	71.6	x	n	68.7
COc1cc(C(O)c2nc(-c3cc4ccccc4o3)cs2)ccc1F (configuration not stated)	n	59.2	n	n	80.2
CCOC(=O)C1(Cc2ccccc2C)CCCN(C(=O)c2ccc(C(C)=O)s2)C1 (configuration not stated)	n	n	n	n	x
CCOC(=O)c1[nH]c(C)c(C(=O)OCC)c1C	n	n	n	n	x
COc1ccc(NC(=S)NNc2ccc([N+](=O)[O-])cc2S(=O)(=O)Nc2ccc(C)cc2C)cc1	n	97	x	n	56
CCN1C(=S)N[C@@H](CCc2ccccc2)C(C(=O)OC)=C1C	n	n	n	n	x
CCCCCCCC(=O)NNC(=O)Cc1ccccc1	n	n	x	n	x
Cc1ccc(NC(=O)CN2CCN(C(=O)C3CC3)CC2)c(F)c1	n	n	n	n	x
COc1ccc(NS(=O)(=O)c2ccc3c(c2)OCCO3)cc1OC	n	85	x	n	86
O=S(=O)(Nc1ccc2c(c1)OCCO2)c1ccc2oc3ccccc3c2c1	n	68	x	n	81
CN(C)CCOc1ccc(-c2c(-c3ccccc3)sc3ccccc23)cc1	n	103.8	58.5	n	n
CCOC(=O)c1c(C)[nH]c(-c2csc(C)n2)c1C	n	n	n	n	x
Cn1nc(C(=O)Nc2cccc(Cl)c2)cc1C(=O)Nc1cccc(Cl)c1	n	56.6	n	n	84.4
CCOc1ccc(NC(=O)CN(C)C(=O)c2c(-c3ccccc3Cl)noc2C)cc1OCC	n	n	n	n	x
Cc1cc(C)c2cc(C#N)c(NCCCN)nc2c1	n	n	x	n	x
COC(=O)c1ccc2nc(Nc3nc4ccc(F)cc4s3)sc2c1	n	89.2	x	n	71.7
SMILES	NadD inh	MPTP inh	TAG inh	aDG glyco act	Rh123 counter	others
COc1ccccc1CNc1nc(NCc2ccc(C)cc2C)c2sccc2n1	n	67	n	n	102
COc1ccccc1CCNC(=O)Nc1cccc([N+](=O)[O-])c1	n	68	n	n	77
CC(c1ccco1)N(C(=O)c1ccccc1NS(=O)(=O)c1cc([N+](=O)[O-])ccc1Cl)c1ccccn1 (configuration not stated)	n	n	x	n	x
COc1ccccc1CNc1nc(NCc2cccc(OC)c2OC)c2sccc2n1	n	51	n	n	95
CCC(C)c1ccc(NC(=O)COc2c(F)c(F)c(C(F)(F)F)c(F)c2F)cc1 (configuration not stated)	n	83	x	n	95
COc1cc(/C=C/C(O)=C/C(=O)/C=C/c2ccc(O)cc2)ccc1O	n	n	n	n	x
O=C(NC(NC(=S)Nc1c(Cl)cccc1Cl)C(Cl)(Cl)Cl)c1cccc([N+](=O)[O-])c1 (configuration not stated)	n	72.7	x	n	53.9
